{"source": "PubChem BioAssay AID1851", "about": "(National Center for Advancing Translational Sciences (NCATS), 2009)", "note": "Hit rate of the full screen: of about 16,000 compounds, about 4,000 (25%) were called active. Another 26% or so got no clear call; they are omitted. Calls follow the shape of the dose curve; as a rule, active = well fitted curve in the direction sought with a large enough effect; inconclusive = small, poorly fitted or top-dose-only effect, or effect the other way; inactive = no such curve, though single readings can be large or run the other way. These entries were drawn from the full list. % is scaled to controls: 0 for no effect and ±100 for the full control effect.", "data": [{"molecular_target": "Cytochrome P450 2C9 (Homo sapiens) (UniProt P11712)", "sequence (P11712 whole entry, looked up)": "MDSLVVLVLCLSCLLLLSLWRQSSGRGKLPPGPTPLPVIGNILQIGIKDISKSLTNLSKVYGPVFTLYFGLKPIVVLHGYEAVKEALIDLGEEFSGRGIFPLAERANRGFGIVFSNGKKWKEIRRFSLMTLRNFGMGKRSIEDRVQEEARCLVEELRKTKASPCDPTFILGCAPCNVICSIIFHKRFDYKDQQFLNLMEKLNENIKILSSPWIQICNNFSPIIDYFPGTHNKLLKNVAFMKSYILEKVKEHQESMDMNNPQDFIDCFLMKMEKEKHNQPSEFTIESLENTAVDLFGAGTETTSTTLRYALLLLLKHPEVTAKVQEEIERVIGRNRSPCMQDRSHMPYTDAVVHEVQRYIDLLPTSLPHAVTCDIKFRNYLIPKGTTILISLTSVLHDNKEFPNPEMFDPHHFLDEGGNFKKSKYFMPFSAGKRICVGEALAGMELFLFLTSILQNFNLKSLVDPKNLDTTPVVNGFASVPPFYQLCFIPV", "assay": "Cytochrome panel assay with activity outcomes", "settings": "recombinant CYP, pro-luciferin dealkylation, luminescence, p450-cyp2c9; series mostly up to 57.1 µM; activity, negative = inhibition: at the top concentration", "values": [{"smiles": "Nc1c(S(N)(=O)=O)cc(S(N)(=O)=O)cc1S(N)(=O)=O", "activity, negative = inhibition": "-3.4% [at 11.4 µM] (inactive)"}, {"smiles": "CCN1C(=O)[C@H]2[C@H]3[C@H](O)[C@H](O)C/C(=N/OCC[C@H]4C=C[C@H](OC(C)=O)[C@@H](COC(C)=O)O4)[C@@H]3CC[C@@H]2C1=O", "activity, negative = inhibition": "-15% [at 11.4 µM] (inactive)"}, {"smiles": "COc1ccccc1CN1CCC2(CC1)CCN(C(C)=O)CC2", "activity, negative = inhibition": "8.11% (inactive)"}, {"smiles": "FC(F)(F)c1nnc(-c2ccccc2)nc1Sc1ccccc1", "AC50": "7.08 µM (active)"}, {"smiles": "NCCS(=O)O", "activity, negative = inhibition": "8.02% (inactive)"}, {"smiles": "CC(=O)OC[C@@H]1O[C@H](C/C=N\\OCC[C@H]2C=C[C@H](OC(C)=O)[C@@H](COC(C)=O)O2)C=C[C@@H]1OC(C)=O", "activity, negative = inhibition": "19.9% [at 11.4 µM] (inactive)"}, {"smiles": "Cc1cnc(CNc2ccnc(-c3ccccc3C(F)(F)F)n2)cn1", "activity, negative = inhibition": "8.33% [at 2.29 µM] (inactive)"}, {"smiles": "COc1ccc2c(c1)nc(SCC(=O)c1ccc(Br)s1)n2C", "AC50": "15.8 µM (active)"}, {"smiles": "CCc1ccc(CN(C(=O)c2cc3ccccc3oc2=O)C2CCS(=O)(=O)C2)cc1", "note": "(configuration not stated)", "AC50": "8.91 µM (active)"}, {"smiles": "CCOc1ccc(-n2c(=O)[nH]cc(C(=O)N3CCCc4ccccc43)c2=O)cc1", "AC50": "12.6 µM (active)"}, {"smiles": "CC[C@H](CN(C)C)C(=O)c1ccco1", "activity, negative = inhibition": "0.0002% [at 11.4 µM] (inactive)"}, {"smiles": "CN(C)c1ncnc2ccc(-c3ccccc3C(F)(F)F)cc12", "activity, negative = inhibition": "-18.7% [at 2.29 µM] (inactive)"}, {"smiles": "COc1ccc(-c2ccc(C(=S)N3CCN(C(C)=O)CC3)o2)cc1", "AC50": "3.98 µM (active)"}, {"smiles": "CCc1cc2c(=O)n(-c3ccccc3)c(=S)[nH]c2s1", "AC50": "14.1 µM (active)"}, {"smiles": "C/C(=N\\Nc1ccc([N+](=O)[O-])cc1)c1cccc(N)c1", "AC50": "5.62 µM (active)"}, {"smiles": "CCOC(=O)CC(NC(=O)c1ccc(C)cc1)c1ccc(C)cc1", "note": "(configuration not stated)", "AC50": "15.8 µM (active)"}, {"smiles": "Cc1ccc(C)c(N2CCN(C(=O)c3ccc4nc(-c5ccco5)c(-c5ccco5)nc4c3)CC2)c1", "AC50": "7.08 µM (active)"}, {"smiles": "CC(C)Oc1cccc(C(=O)NC(=S)N2CCN(c3ccc(C(F)(F)F)cc3[N+](=O)[O-])CC2)c1", "AC50": "3.16 µM (active)"}, {"smiles": "Cc1cc(=O)[nH]c(-n2[nH]c3c(c2=O)CCCC3)n1", "activity, negative = inhibition": "-22.4% (inactive)"}, {"smiles": "COC(=O)c1c(NC(=O)C(C)(C)C)sc2c1C(C(=O)OC)CC2", "note": "(configuration not stated)", "AC50": "20 µM (active)"}, {"smiles": "CCOC(=O)c1c(NC(=O)CSc2nnnn2C)sc(C)c1C", "AC50": "22.4 µM (active)"}, {"smiles": "CO[C@H]1COC(=O)CCC[C@H](C)[C@@H](OC)COC(=O)C/C=C\\[C@@H]1C", "activity, negative = inhibition": "14.4% [at 11.4 µM] (inactive)"}, {"smiles": "CC(C)(C)c1ccc(C(=O)NCCC(=O)NCc2ccco2)cc1", "AC50": "2.24 µM (active)"}, {"smiles": "Cc1ccc([N+](=O)[O-])cc1NC(=S)NC(=O)C(C)(C)C", "AC50": "0.708 µM (active)"}, {"smiles": "CS(=O)(=O)Nc1cccc(-c2cncnc2Nc2ccccc2)c1", "activity, negative = inhibition": "-11.4% [at 2.29 µM] (inactive)"}, {"smiles": "CCn1c(SCC(=O)Nc2nc3ccc(C)cc3s2)nc2c(c1=O)SC(C)C2", "note": "(configuration not stated)", "AC50": "3.16 µM (active)"}, {"smiles": "O=C(CSCc1ccccc1Cl)NN1C(=O)c2ccccc2C1=O", "AC50": "3.98 µM (active)"}, {"smiles": "c1ccc(CNc2ncncc2-c2cccnc2)cc1", "activity, negative = inhibition": "-3.05% [at 2.29 µM] (inactive)"}, {"smiles": "CCCSC1=C(C#N)C(c2cccnc2)C(C(=O)OCC)=C(c2ccccc2)N1", "note": "(configuration not stated)", "AC50": "8.91 µM (active)"}, {"smiles": "COc1ccccc1CN1CCC2(CCNCC2)CC1", "AC50": "inactive"}, {"smiles": "CC(C)COP(=O)(OCC(C)C)C(O)c1ccccc1F", "note": "(configuration not stated)", "activity, negative = inhibition": "-25% (inactive)"}, {"smiles": "CN(C)C(=O)c1ccc(-c2nc(-n3ccnc3)c3ccccc3n2)cc1", "activity, negative = inhibition": "-0.507% [at 2.29 µM] (inactive)"}, {"smiles": "Cc1ccc(CCN2CC(C(=O)NCCN3CCOCC3)CC2=O)cc1", "note": "(configuration not stated)", "activity, negative = inhibition": "-10.2% (inactive)"}, {"smiles": "C=CCOc1cccc(/C=N/NC(=O)C(=O)NCc2ccco2)c1", "activity, negative = inhibition": "1.64% (inactive)"}, {"smiles": "CN1CCCN(C2C3CC4CC(C3)CC2C4)CC1", "note": "(configuration not stated)", "activity, negative = inhibition": "-1.21% (inactive)"}, {"smiles": "CC(=O)OC[C@H]1O[C@@H](O/N=C(\\C)CCN2CCCCc3nc(C)c(C)cc32)[C@H](OC(C)=O)[C@@H](OC(C)=O)[C@H]1OC(C)=O", "activity, negative = inhibition": "23.5% [at 11.4 µM] (inactive)"}, {"smiles": "CCOC(=O)C1=C(N)Oc2ccc(Br)cc2[C@@H]1[C@@H](C#N)C(=O)OCC", "activity, negative = inhibition": "4.51% (inactive)"}, {"smiles": "COc1ccccc1CN1CCC2(CC1)CCN(S(=O)(=O)c1ccccc1)CC2", "activity, negative = inhibition": "8.41% (inactive)"}, {"smiles": "NCCSS(=O)(=O)CCN", "activity, negative = inhibition": "-9.3% [at 11.4 µM] (inactive)"}, {"smiles": "C[C@@](N)(Cc1c[nH]c2ccccc12)C(=O)O", "activity, negative = inhibition": "-9.29% [at 11.4 µM] (inactive)"}, {"smiles": "O=C(O)/C(Cc1ccc([N+](=O)[O-])cc1)=N/O", "activity, negative = inhibition": "-14.2% [at 11.4 µM] (inactive)"}, {"smiles": "Cc1ccccc1-c1nc(NCc2cccnc2)c2ccccc2n1", "activity, negative = inhibition": "9.82% [at 2.29 µM] (inactive)"}, {"smiles": "CCOC(=O)c1ccc(N)cc1", "activity, negative = inhibition": "-13.8% [at 25.6 µM] (inactive)"}, {"smiles": "CCN(CC)S(=O)(=O)c1ccc(NC(=O)COC(=O)c2ccc(Br)o2)cc1", "AC50": "8.91 µM (active)"}, {"smiles": "CN1CC[C@@]2(CCCN(C(=O)c3cc(C(F)(F)F)cc(C(F)(F)F)c3)C2)C1", "activity, negative = inhibition": "4.45% (inactive)"}, {"smiles": "COc1ccc(-c2cc(C(F)(F)F)nc(N3CCOCC3)n2)cc1OC", "AC50": "3.98 µM (active)"}, {"smiles": "O=C(O)[C@@H]1[C@@H](C(=O)O)[C@]23C[C@@]2(C(=O)O)[C@]2(C(=O)O)CCC3=C3CCCC312", "activity, negative = inhibition": "14% [at 11.4 µM] (inactive)"}, {"smiles": "Cc1cc(C)n2nc(SCN3C(=O)c4ccccc4C3=O)nc2n1", "activity, negative = inhibition": "-0.785% (inactive)"}, {"smiles": "CCOC(=O)CSc1cc(CS(=O)c2ccc(Cl)cc2)nc(-c2ccccc2)n1", "note": "(configuration not stated)", "AC50": "1.26 µM (active)"}, {"smiles": "Br/C(=N\\Nc1nn[nH]n1)c1ccncc1", "activity, negative = inhibition": "-3.74% [at 11.4 µM] (inactive)"}, {"smiles": "C[C@@]12CCC(=O)C=C1CC[C@H]1[C@@H]2[C@@H](O)C[C@]2(C)[C@@H]1CC[C@@]2(O)C(=O)CO", "activity, negative = inhibition": "-3.75% [at 11.4 µM] (inactive)"}, {"smiles": "Cc1c(-c2ccc(F)cc2)nc(N)c(C#N)c1-c1cccs1", "AC50": "1.58 µM (active)"}]}]}
